Screens deposited in PubChem by National Center for Advancing Translational Sciences (NCATS).
LASV entry inh – qHTS for Inhibitors of binding or entry into cells for Lassa Virus | Lassa virus pseudotype entry inhibition, cell reporter | Potency, µM (titrated, usually from 37.9 µM), inactives show at the top dose activity change, negative = inhibition, usual class: inhibitors | 1.2% of 300,000 active; calls by dose curve; tested in HEK293 cells; note: potency is the fitted concentration of half-maximal effect; % is set by controls: 0 for no effect and ±100 for the full control effect; nearly all actives have a fitted effect of over 50% in size
SARS PLP yeast – qHTS of Yeast-based Assay for SARS-CoV PLP; 0.19% of 330,000 active; Potency, µM (highest dose often 32.9 µM), for inactives: top-dose activity, positive = growth rescue, usual class: activators; S. cerevisiae expressing SARS-CoV PLpro, growth rescue; calls by dose curve; note: potency is the fitted concentration of half-maximal effect; 0% is about no effect; nearly all actives have a fitted effect of over 55% in size
HCV inh – qHTS Assay for Inhibitors of Hepatitis C Virus (HCV); Potency, µM (series often up to 41.8 µM), without a hit: at the top dose activity change, negative = inhibition, actives largely listed as inhibitors; 3.4% of 340,000 active; Huh7.5.1 HCVcc-Cre infection, luciferase reporter, 44 h; active = well fitted inhibition curve with a large enough effect; inconclusive = small, poorly fitted or top-dose-only effect, or another doubt; inactive = no such curve, though single readings can be large or run the other way; note: potency is the fitted concentration of half-maximal effect; % is set by controls: 0 for no effect and ±100 for the full control effect
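After 44 h co-culture of compound, cells and HCVcc-Cre (~0.5 moi), substrate is added for 15 min at room temperature and luciferase measured over 15 sec. Cells were seeded at 1,000/well and pre-cultured 4 h.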
MARV entry inh – qHTS for inhibitors of binding or entry into cells for Marburg Virus; Potency, µM (top dose mostly 37.8 µM), without a hit: at the highest dose activity change, negative = inhibition, usual class: inhibitors; Marburg virus pseudotyped entry inhibition, cell reporter; 1.8% of 300,000 active; calls by dose curve; tested in HEK293 cells; note: potency is the fitted concentration of half-maximal effect; % is set by controls: 0 for no effect and ±100 for the full control effect
FMDV antiviral – High Throughput Screening for Foot and Mouth Disease Virus Antivirals | AID 1159524, 2015 | Potency, µM (highest dose often 57.9 µM), inactives show at the top dose activity change, negative = inhibition, usual class: inhibitors | 1.2% of 410,000 active | FMDV antiviral cell-based qHTS; calls by dose curve; tested in HEK293T cells; note: read-out not given here; potency is the fitted concentration of half-maximal effect; % is set by controls: 0 for no effect and ±100 for the full control effect; nearly all actives have a fitted effect of over 45% in size
HCMV antiviral – qHTS Assay for inhibitors of the human cytomegalovirus (HCMV); 4.5% of 410,000 active; activity change, negative = inhibition, % at 57.5 µM; HFF cells, HCMV-luciferase reporter, 72 h; stronger effect = lower value; in the data active = activity change below about -60%; inconclusive = no clear call, values can overlap the other calls; inactive = above about -39%; note: % is set by controls: 0 for no effect and ±100 for the full control effect
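Steps: HFFs plated, 16 h 37C; compounds added; HCMV-luciferase added to MOI 1 PFU/cell; 72 h 37C; OneGlo reagent, 5 min room temperature; luminescence read, normalized to controls.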
Starred values were filed as active, the others as inactive; ? = inconclusive; / = no result given; + = active, no number; [ ] = another dose, or the depositor's remark. Hits are enriched below; roughly 8% of the tested compounds scored in any of these assays.

SMILES	LASV entry inh	SARS PLP yeast	HCV inh	MARV entry inh	FMDV antiviral	HCMV antiviral
CC(C)c1ccc(CNc2nc(-c3ccco3)nn2S(=O)(=O)c2ccc(F)cc2)cc1	22.1%[46.1 µM]	/	/	5.3%[46.1 µM]	-4.4%	72.5
COC(=O)[C@@]12C[C@@H](CC(=O)N3CCCCC3)C(=O)N(Cc3ccco3)C1=CCC(C)(C)C2	/	/	/	/	-16.7%	-26.7
C=CCn1c(SCC(=O)Nc2ccccc2OC)nnc1-c1ccccn1	?	-4.4%	7.94µM*	?	?	17.6
Cc1ccc(CN(C)C(=O)CN2C(=O)NC3(CCCc4ccccc43)C2=O)c(C)c1 (stereo not given)	/	-1.5%	10µM*	/	0.0%	45.5
O=C(COC(=O)c1ccc(O)cc1O)Nc1cc(-c2ccccc2)nn1-c1ccccc1	?	2.4%	4.7%	?	-19.8%	?
COc1ccc(NC(=O)c2oc3c(c2C)-c2nn(Cc4ccccc4Cl)cc2CC3)cc1OC	13.5%[46.1 µM]	/	/	/	-28.4%	-63.7*
O=C1C2=C(Nc3ccccc3SC2c2ccccc2C(F)(F)F)c2ccccc21 (stereo not given)	-13.5%[46.1 µM]	/	/	?	-1.0%	-93.6*
CCOc1cc(C(=O)Nc2cc(C)ccn2)cc(OCC)c1OCC	?	-42.6%	?	?	-29.8%	-94.5*
Cc1cccc(NC(=O)Nc2ccccc2)n1	3.7%[46.1 µM]	-0.2%	-7.6%	?	27.9%	-65.3*
CCCc1cc(NC(=O)CCl)n(-c2ccccc2)n1	?	0.2%	22.4µM*	?	?	?
CN(C)CCNc1ccc2nnn3c4ccc(O)cc4c(=O)c1c23	-11.9%	/	10µM*	?	-12.0%	-87.6*
Cc1ccc(C(=O)Nc2cccc(NC(=O)c3cccs3)c2)c(C)c1	/	-8.5%	-29.8%	/	9.8%	-6.8
Cc1nc2ccsc2c(=O)n1-c1cccc(Cl)c1	5.0%	/	-12.4%	16.1%	-3.2%	16.6
CC1CCCCN1C(=O)CSc1nc(-c2ccccc2)no1 (stereo not given)	-12.6%[46.1 µM]	/	/	/	51.0%	27.0
CCN(CC)C(=S)Nc1ccc(Cl)c(Cl)c1	10.7%	?	?	-31.5%	48.1%	-65.8*
COc1ccc(-c2csc(NC(=O)C3=NN(c4ccccc4)C(=O)CC3)n2)cc1	?	-5.5%	7.08µM*	?	20µM*	-32.2
CCOc1ccc(NS(=O)(=O)c2ccc3c(c2)N(C(C)=O)CCS3)cc1	/	?	?	/	-11.4%	-64.8*
COc1ccc(CN2CCC(C(=O)c3ccc(Cl)cc3)CC2)cc1	/	-4.9%	11.2µM*	/	-16.6%	-36.8
O=C(C1CCN(c2nc(-c3ccccc3)nc3c2CCC3)CC1)N1CCCC1	/	/	11.2µM*	/	12.0%	-6.8
CCOC(=O)c1ccc(CN(Cc2ccccc2)S(=O)(=O)c2ccc(C)cc2)cc1	11.2µM*	/	/	/	3.3%	0.0
COc1ccc2nc(-c3nc4ccccc4[nH]3)c(C)nc2c1	/	/	/	/	/	17.0
COCCNC(=O)CCc1c(C)nc2c(c(C)nn2-c2ccc(C)cc2)c1C	-12.4%[46.1 µM]	-1.9%	-8.5%	?	?	-11.5
O=C(CC(Nc1ccccc1)C(=O)O)c1ccccc1 (stereo not given)	?	3.9%	1.6%	-5.9%	19.0%	44.4
COc1ccc2cc(CNCc3ccccc3Cl)c(N3CCCC(CO)C3)nc2c1 (stereo not given)	/	/	/	/	26.3%	/
O=C(Nc1cccc(-c2cccc(Cl)c2)c1)C1CCN(Cc2ccon2)CC1	/	2.1%	?	/	-23.5%	-37.4
SMILES	LASV entry inh	SARS PLP yeast	HCV inh	MARV entry inh	FMDV antiviral	HCMV antiviral
Cc1cc(C)c(NC(=O)c2ccc(CN3CCc4ccccc4C3)cc2)c(C)c1	15.8µM*	-5.0%	8.91µM*	?	?	-34.4
O=C(c1ccc(Cl)cc1)C1CCCN(Cc2ccc3nonc3c2)C1 (stereo not given)	/	0.0%	22.4µM*	/	3.8%	-24.8
CC(C)(C)c1ccc(NC(=S)NCc2cccnc2)cc1	/	0.3%	31.6µM*	/	3.2%	-13.2
CCN(C(=O)COC(=O)/C(=C/c1ccccc1)n1nnnc1C)C1CCCCC1	-7.8%	0.3%	?	12.6µM*	22.4µM*	?
O=C(Nc1cccc(C(F)(F)F)c1)C1CCCN1S(=O)(=O)c1cccc2cccnc12 (stereo not given)	?	-0.2%	?	?	?	-92.5*
CN(C)C(=O)CN1C(=O)NC2(CCCc3ccccc32)C1=O (stereo not given)	?	6.1%	23.4%	?	-2.3%	21.4
C=C(C(=O)c1ccccc1)C(NC(C)(C)C)c1ccccc1 (stereo not given)	?	/	3.55µM*	?	10µM*	-98.0*
O=C(Nc1ccccc1C(=O)NC(Cc1ccc(O)cc1)C(=O)O)c1ccccc1 (stereo not given)	1.7%[46.1 µM]	16.0%	7.8%	-0.2%[46.1 µM]	-17.6%	-0.8
ClC(=C\c1ccccc1)/C=N/N1CCN(c2ccccn2)CC1	-28.6%	-5.9%	17.3%	-8.1%	11.8%	-69.7*
CNc1cc(N2CCCCCC2)ccc1[N+](=O)[O-]	-24.1%	-9.6%	-22.6%	-17.2%	/	-39.1
Cc1c(Cl)cccc1NC(=O)CSc1nc(=O)n(Cc2ccco2)c2c1CCC2	-17.4%[46.1 µM]	/	/	/	0.0%	?
Brc1cnc2nc[nH]c2c1	/	-0.9%	12.3%	/	-0.3%	-21.0
CCn1c(C(=O)NCc2ccc(F)cc2)cc2oc3ccccc3c21	?	/	/	3.55µM*	0.0%	-68.5*
COC(=O)c1cc2oc3ccccc3c2n1CC(=O)Nc1ccccc1OC	-20.2%	3.9%	18.7%	-12.0%	6.4%	107.7
CCOC(=O)NC(=S)Nc1cccc(C)n1	/	/	/	/	-7.4%	-62.5*
COC(=O)c1ccc(OC(=O)CS(=O)c2ccccc2[N+](=O)[O-])cc1 (stereo not given)	7.6%	-5.1%	12.2%	2.0%[46.1 µM]	5.4%	10.3
CN1CCN(c2ccnc(-c3cccc(NS(C)(=O)=O)c3)n2)CC1	/	/	/	/	-1.3%	/
COc1cc(OC)cc(C(=O)Nn2cc(C(=O)Nc3ccc(F)cc3F)c3ccccc3c2=O)c1	-23.2%	10.5%	-14.7%	-18.0%	?	32.7
CCN(CC)CCCNc1ccc2ncn3c4ccc(O)cc4c(=O)c1c23	?	/	?	?	?	-89.8*
COc1ccc2cc(-c3cc(C(=O)O)c4ccccc4n3)ccc2c1	0.355µM*	-1.4%	18.0%	0.708µM*	10µM*	-60.8*
COc1cccc(/C=N/NC(=O)c2ccc(-n3cnnn3)cc2)c1	-4.7%	-0.5%	19.4%	3.7%[46.1 µM]	-3.8%	15.6
